± gives the standard deviation.
How the values were obtained:
Conditions in all cases: modulator concentration 10 µM
[1] = test system: RAW-Dual (murine macrophage reporter line); test: NF-kB reporter (SEAP) activity fold change vs agonist alone; higher = enhanced NF-kB activity
Method in brief: (§1)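 In 384-well plates holding 50 000 RAW-Dual murine macrophage reporter cells per well, compound at 10 μM final was pre-incubated for 1 hour at 37 °C, after which a PRR agonist was added overnight. Supernatant SEAP read with QUANTI-Blue at 620 nm absorbance reported NF-κB, and Lucia luciferase read with QUANTI-Luc luminescence reported IRF. Fold change values come from dividing each reporter signal by the mean of agonist-only control wells on the same plate, averaged over replicate plates with propagated errors.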

[2] = test system: RAW-Dual (murine macrophage reporter line); test: IRF reporter (Lucia luciferase) activity fold change vs agonist alone; higher = enhanced IRF activity
Method in brief: as §1

[3] = test system: RAW-Dual (murine macrophage reporter line); test: viability score (confluency relative to resting cells, overnight) (fraction); higher = more viable, active = viable (0.7 or more)
Method in brief: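 Confluency was the readout: RAW-Dual macrophages were imaged with IncuCyte after an overnight exposure to compound at 10 μM final. IncuCyte software produced two masks over all imaged wells. The viability score expresses confluency against resting cells, and both masks had to exceed 70% of resting cells for a compound to meet the cutoff.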

[4] = agonist: CpG ODN 1826 0.5 ug/mL

Row | Compound | NF-kB reporter [1, 4] | NF-kB reporter ([1]; agonist: LPS 0.1 ug/mL) | NF-kB reporter ([1]; agonist: MPLA […]) | IRF reporter ([2]; agonist: 3'3'-cGAMP 10 ug/mL) | IRF reporter ([2]; agonist: LPS 0.1 ug/mL) | IRF reporter ([2]; agonist: MPLA […]) | viability score [3]
1 | NC(=O)CC[C@@H](N)C(=O)O | 1.16 ± 0.31 | 1.05 ± 0.059 | 0.953 ± 0.068 | 0.946 ± 0.046 | 1.37 ± 0.2 | 1.23 ± 0.17 | 1.01 (active)
2 | CC(C)C(=O)c1c(C(C)C)nn2ccccc12 | 1.59 ± 0.12 | 1.2 ± 0.086 | 1.21 ± 0.032 | 0.808 ± 0.076 | 0.938 ± 0.031 | 0.926 ± 0.088 | 0.957 (active)
3 | CC(C)=CCCC(C)=CC=NNC(=S)Nc1ccc(C)cc1 | 0.855 ± 0.049 | 1.12 ± 0.075 | 1.02 ± 0.065 | 0.256 ± 0.019 | 1.55 ± 0.19 | 1.5 ± 0.18 | 0.997 (active)
4 | COc1cccc(C=NNc2nnc(C)c(=O)[nH]2)c1OC | 0.888 ± 0.27 | 1.08 ± 0.094 | 0.993 ± 0.12 | 0.952 ± 0.038 | 1.09 ± 0.22 | 1.15 ± 0.29 | 1.01 (active)
5 | CCN1CCN(CC(O)COc2ccc(C(C)(C)C)cc2C(C)(C)C)CC1.Cl.Cl (configuration not stated) | 0.72 ± 0.12 | 0.999 ± 0.08 | 2.1 ± 0.29 | 0.96 ± 0.052 | 1.24 ± 0.14 | 2.24 ± 0.24 | 0.25 (inactive)
6 | CN1CCc2c(sc3[nH]c(=S)n(CCc4ccccc4)c(=O)c23)C1 | 0.753 ± 0.063 | 0.814 ± 0.042 | 0.967 ± 0.11 | 0.778 ± 0.042 | 1.28 ± 0.083 | 1.39 ± 0.17 | 1.01 (active)
7 | CC(=O)N(C1=C(Nc2ccccc2)C(=O)c2ccccc2C1=O)c1ccccc1 | 2.44 ± 0.19 | 1.52 ± 0.098 | 2.64 ± 0.16 | 2.12 ± 0.063 | 5.77 ± 0.43 | 3.69 ± 0.39 | 0.334 (inactive)
8 | COc1ccc(NC(=O)CN2C(=O)c3cccc4cccc(c34)C2=O)cc1 | 0.966 ± 0.059 | 0.998 ± 0.087 | 0.938 ± 0.063 | 0.939 ± 0.033 | 1.2 ± 0.11 | 1.1 ± 0.12 | 1 (active)
9 | Cc1ccc(CCC(=O)N2CC(N3C(=O)C4CC=CCC4C3=O)C2)cc1F (configuration not stated) | 0.728 ± 0.26 | 1.1 ± 0.1 | 1 ± 0.044 | 0.741 ± 0.037 | 1.05 ± 0.12 | 0.87 ± 0.092 | 1 (active)
10 | CCOc1cc2ncc(C#N)c(Nc3ccc(OCc4ccccn4)c(Cl)c3)c2cc1NC(=O)/C=C/CN(C)C | 0.161 ± 0.007 | 0.781 ± 0.075 | 0.907 ± 0.092 | 0.694 ± 0.032 | 1.46 ± 0.26 | 1.56 ± 0.57 | 0.977 (active)
11 | COc1ccc(OC)c2sc(NC(=O)C(C)C)nc12 | 0.97 ± 0.075 | 1.02 ± 0.059 | 1 ± 0.031 | 0.837 ± 0.06 | 0.885 ± 0.11 | 0.828 ± 0.14 | 0.993 (active)
12 | O=C(NN=Cc1c(O)ccc2ccccc12)c1ccncc1 | 2.37 ± 0.19 | 1.3 ± 0.086 | 1.48 ± 0.052 | 0.75 ± 0.11 | 1.26 ± 0.1 | 1.21 ± 0.2 | 0.965 (active)
13 | CCOc1cc([C@@H](CS(C)(=O)=O)N2C(=O)c3cccc(NC(C)=O)c3C2=O)ccc1OC | 2.72 ± 0.66 | 0.969 ± 0.058 | 1.69 ± 0.15 | 1.01 ± 0.048 | 1.05 ± 0.12 | 1.14 ± 0.15 | 0.977 (active)
14 | COc1cccc(-c2ccc(NC(=O)C3=C(C(=O)O)CCC3)c(F)c2)c1 | 0.954 ± 0.25 | 0.806 ± 0.088 | 1.01 ± 0.088 | 2.42 ± 0.23 | 2.04 ± 0.35 | 1.38 ± 0.24 | 0.91 (active)
15 | COC(=O)N[C@H](C(=O)N1CCC[C@H]1c1ncc(-c2ccc(-c3ccc(-c4cnc([C@@H]5CCCN5C(=O)[C@@H](NC(=O)OC)C(C)C)[nH]4)cc3)cc2)[nH]1)C(C)C.Cl.Cl | 0.437 ± 0.029 | 0.513 ± 0.032 | 0.759 ± 0.045 | 1.27 ± 0.042 | 1.85 ± 0.48 | 1.99 ± 0.46 | 0.204 (inactive)
16 | CC(NC(=O)C(=O)NN=Cc1ccc(Cl)cc1Cl)c1ccccc1 (configuration not stated) | 0.967 ± 0.095 | 1.16 ± 0.077 | 0.953 ± 0.084 | 1.22 ± 0.051 | 1.39 ± 0.16 | 1.14 ± 0.11 | 0.991 (active)
